Experimental data from the supplement of paper PMC9433436.
± gives the standard deviation of the averaged measurements. The full ranking holds about 4,100 sequences; the median of “relative kcat/Km (krel) vs genomic leader AAAGAU” is about 1.7, and the highest 2% start at about 6.5. The sample as a whole holds a higher share of the highest values than the screen did.

Target: T1, E. coli RNase P holoenzyme (M1 P RNA + rnpA protein) (UniProt P0A7Y8)
T1 sequence: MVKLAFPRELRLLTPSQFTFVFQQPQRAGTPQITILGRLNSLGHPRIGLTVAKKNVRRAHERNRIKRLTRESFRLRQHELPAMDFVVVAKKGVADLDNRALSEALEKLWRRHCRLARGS
Assay: relative kcat/Km (krel) vs genomic leader AAAGAU (relative (reference leader = 1)); higher = faster RNase P cleavage
How it was run: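 Under multiple-turnover conditions at 37 °C, a precursor tRNA-Met pool randomized at leader positions −6 to −1 was processed by E. coli RNase P holoenzyme (P RNA plus C5 protein) in 50 mM Tris-HCl pH 8, 100 mM NaCl, 17.5 mM MgCl2. The remaining precursor was gel-purified at ~5–30% conversion, then converted to cDNA libraries and Illumina-sequenced. Relative kcat/Km (krel) came from read ratios by internal competition kinetics, normalised to the genomic leader, with two technical replicates averaged.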

[1] = fraction of substrate reacted: ~9-10% (9.79% repeat 1, 9.1% repeat 2)
[2] = fraction of substrate reacted: ~13-16% (15.68% repeat 1, 13.17% repeat 2)
[3] = fraction of substrate reacted: ~26-29% (28.66% repeat 1, 26.4% repeat 2)

| Sequence | relative kcat/Km [1] | relative kcat/Km [2] | relative kcat/Km [3] |
| --- | --- | --- | --- |
| TTCACT | 4.07 ± 1.2 | 5.27 ± 1.4 | 7.57 ± 3.1 |
| TTCTCT | 4.43 ± 1.1 | 6.17 ± 1.4 | 8.57 ± 3.4 |
| GTCTAC | 4.47 ± 0.65 | 6.86 ± 2.4 | 10.1 ± 4.8 |
| TCATAG | 1.97 ± 1.4 | 1.66 ± 0.34 | 3.6 ± 0.47 |
| GGCCAC | 0.682 ± 0.091 | 1.39 ± 0.35 | 2.65 ± 0.59 |
| ATCGCG | 2.62 ± 1.1 | 1.7 ± 0.89 | 3.07 ± 0.91 |
| CTCAAA | 4.31 ± 1.6 | 4.92 ± 1.4 | 8.02 ± 3.1 |
| GTTTAA | 3.62 ± 0.62 | 4.49 ± 0.5 | 6.31 ± 3 |
| CCCAAC | 2.26 ± 0.55 | 2.15 ± 0.29 | 3.75 ± 1.1 |
| TATTGG | 0.568 ± 0.24 | – | 1.46 ± 0.98 |
| GTGACT | – | 0.972 ± 0.2 | 1.08 ± 0.28 |
| TTCCTA | 3.35 ± 1.2 | 4.53 ± 0.46 | 5.89 ± 2.4 |
| TTAGTG | – | – | 0.934 ± 0.09 |
| GACACC | 3.17 ± 1.9 | 3.35 ± 0.2 | 5.28 ± 1.8 |
| ATCCTC | 3.86 ± 1.3 | 4.11 ± 1.6 | 4.92 ± 2 |
| CTCCAC | 4.55 ± 1.9 | 5.88 ± 1.5 | 7.81 ± 3.1 |
| CTCTTT | 3.59 ± 0.8 | 4.98 ± 1.2 | 7.01 ± 3 |
| CATTAG | 2.22 ± 1.2 | 2.26 ± 0.59 | 4.08 ± 1.1 |
| CCCCGA | 3.63 ± 1.8 | 4.05 ± 0.29 | 4.96 ± 1.9 |
| AGCAAT | 2.43 ± 0.54 | 2.33 ± 0.049 | 3.3 ± 1.1 |
| GGCATC | 1.73 ± 0.36 | 2.09 ± 0.48 | 2.42 ± 0.71 |
| AACCCG | – | – | 0.785 ± 0.38 |
| AACTGT | 0.625 ± 0.14 | 0.97 ± 0.59 | 0.608 ± 0.51 |

| Sequence | relative kcat/Km [1] | relative kcat/Km [2] | relative kcat/Km [3] |
| --- | --- | --- | --- |
| TTCTGA | 4.7 ± 2.6 | 5.18 ± 0.91 | 7.63 ± 2.7 |
| TTCTAC | 5.32 ± 1.5 | 7.7 ± 1.3 | 10.6 ± 4.4 |
| TACCAG | 2.73 ± 1.4 | 2.64 ± 1.1 | 4.81 ± 1.2 |
| AATGAA | 2.18 ± 1.1 | 2.14 ± 0.073 | 2.72 ± 0.88 |
| GAGTTT | 1.6 ± 0.65 | 1.28 ± 0.17 | 2.05 ± 0.46 |
| TTGCAA | 1.54 ± 0.37 | 2.13 ± 0.72 | 2.92 ± 0.97 |
| TTTGCC | 1.81 ± 0.95 | 1.79 ± 0.37 | 2.42 ± 0.16 |
| GTCGTA | 2.55 ± 1.1 | 2.7 ± 0.23 | 3.88 ± 0.79 |
| GGCTAC | 1.69 ± 1.4 | 1.98 ± 0.51 | 2.81 ± 1.3 |
| TACCAT | 3.78 ± 1.5 | 5.08 ± 1.6 | 7.73 ± 3.6 |
| GCAATT | – | 0.851 ± 0.064 | 1.21 ± 0.26 |
| AGCACG | – | – | 1.13 ± 0.11 |
| TACAGT | – | – | 2.94 ± 2.7 |
| CACCAT | 4.34 ± 1.2 | 4.72 ± 0.96 | 7.01 ± 2.9 |
| CACGAG | 1.8 ± 0.22 | 2.47 ± 1.2 | 3.69 ± 1.2 |
| GACAGC | 3.44 ± 1 | 4.06 ± 0.54 | 5.59 ± 1.6 |
| ATCCCA | 2.69 ± 1.7 | 2.52 ± 0.24 | 3.52 ± 0.92 |
| GTGTCG | – | – | 0.804 ± 0.49 |
| AGCCAT | 3.54 ± 1.2 | 3.08 ± 0.86 | 4.77 ± 2 |
| TATTAC | 3.92 ± 1.1 | 5.68 ± 0.93 | 7.86 ± 3.4 |
| CCTACG | – | – | 1.4 ± 0.03 |
| GGCCGC | 1.55 ± 0.064 | 1.97 ± 0.17 | 3.73 ± 0.94 |
| TTTATT | 2.77 ± 0.82 | 3.08 ± 0.42 | 4.5 ± 2.1 |

| Sequence | relative kcat/Km [1] | relative kcat/Km [2] | relative kcat/Km [3] |
| --- | --- | --- | --- |
| ATATAA | 2.75 ± 1.4 | 3.31 ± 0.47 | 4.9 ± 1.7 |
| ACTAGG | – | – | 0.408 ± 0.15 |
| TATACC | 1.83 ± 0.44 | 2.35 ± 0.29 | 2.84 ± 1.4 |
| GACGCG | – | 0.59 ± 0.14 | 2.38 ± 0.093 |
| GTATAG | – | 1.79 ± 0.37 | 3.69 ± 0.99 |
| GCCCAT | 3.07 ± 2.2 | 3.36 ± 0.14 | 5.4 ± 1.5 |
| TTTAGA | 2.52 ± 0.65 | 3.74 ± 0.44 | 5.73 ± 2.2 |
| GGTTGG | – | – | 1.05 ± 0.77 |
| ATCAAG | – | 1.96 ± 0.14 | 3.87 ± 0.91 |
| TACGCC | 3.64 ± 0.043 | 5.35 ± 1.7 | 7.66 ± 3.3 |
| GTGCCC | 1.01 ± 0.23 | 0.583 ± 0.44 | 1.13 ± 0.088 |
| GGCACT | 1.99 ± 1.6 | 1.75 ± 0.28 | 2.89 ± 1.2 |
| ACATTT | 2.32 ± 1.2 | 2.97 ± 0.19 | 4.45 ± 1.8 |
| TTCTCC | 5.23 ± 2.1 | 6.12 ± 0.67 | 8.25 ± 3 |
| TTCTTC | 4.65 ± 1.6 | 5.94 ± 0.85 | 7.95 ± 3.2 |
| AAGGGT | – | – | 0.872 ± 0.84 |
| TAGTAT | 3.26 ± 0.97 | 4.14 ± 0.84 | 6.5 ± 3.2 |
| CTCCGG | 1.38 ± 0.85 | 0.916 ± 0.46 | 1.27 ± 0.5 |
| GGCGTC | 2.13 ± 1.2 | 1.48 ± 0.093 | 1.36 ± 0.024 |
| TACGAT | 2.93 ± 1.5 | 2.79 ± 0.68 | 3.63 ± 1.5 |
| GATTGG | – | – | 0.409 ± 0.2 |
| CACTAC | 4.63 ± 0.25 | 6.82 ± 2.5 | 8.23 ± 3.5 |
| CCTGGT | – | – | 2.47 ± 0.83 |
